SKKanGAS inh = inhibitors of SKKanGAS S. pyogenes growth in kanamycin (SK-promoter or general growth effect). AID 1662. BacTiter-Glo, 6 h. 300,000 compounds, 1.3% hits. inhibition, % at 7.5 µM;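 active = mean replicate score, as percent of positive control median, at least 50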;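 also: strain carries kanamycin resistance gene driven by streptokinase promoter and grows in 40 µg/ml kanamycin; loss of luminescence reflects streptokinase promoter inhibition or plain growth inhibition; 0% = median of DMSO wells and 100% = positive control at its reference dose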
NALP1 inh = inhibitors of NALP1 inflammasome in yeast; inhibition, % at 10 µM; 280,000 compounds, 0.61% hits; S. cerevisiae NALP1/ASC/caspase-1 growth, X-gal OD620, 72 h; in the data active = inhibition mostly above about 24%, no sharp cut-off; inactive = mostly below about 32%
tim10-1 inh = tim10-1 yeast growth inhibition; 330,000 compounds, 2.2% hits; inhibition, % at 20 µM; S. cerevisiae tim10-1 ts strain growth, BacTiter-Glo, 24 h;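 active = inhibition of at least 40%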;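 also: mutant grown at 25 °C; 0% = DMSO wells with yeast and 100% = wells holding no yeast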
tim23-1 inh = growth inhibitors of tim23-1 mutant yeast. S. cerevisiae tim23-1 growth, BacTiter-Glo luminescence, 24 h. inhibition, % at 20 µM. 330,000 compounds, 1.3% hits;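 active = growth inhibition of the mutant yeast at or above 50%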;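 also: temperature-sensitive mutant grown at 25 °C; plate controls were DMSO-treated mutant yeast for no effect and medium wells lacking yeast for full effect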
TIM10 inh = growth inhibitors of TIM10 yeast strain | S. cerevisiae TIM10 strain growth, BacTiter-Glo luminescence, 24 h | inhibition, % at 10 µM | 330,000 compounds, 1.4% hits;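 active = inhibition of 40% or more at the single tested concentration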;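 also: wild-type TIM10 isogenic control strain grown at permissive 25 °C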
NLRP3 yeast inh = blocks the NALP3 inflammasome reconstituted in yeast; 330,000 compounds, 0.39% hits; inhibition, % at 10 µM; Yeast reconstituted NLRP3/ASC/caspase-1, beta-gal luminescence, 24 h;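 active = inhibition of 50% or more; inactive = inhibition below 50%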;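 also: plate controls were induced DMSO wells for no effect and uninduced yeast grown without galactose for full effect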
tim10-1 conf = confirmation of tim10-1 mutant yeast growth inhibitors; shares compounds with tim10-1 inh; S. cerevisiae tim10-1 ts strain growth, BacTiter-Glo, 24 h; inhibition, % at 20 µM; 7,400 compounds, 56% hits; AID 463213;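 active = inhibition of yeast growth at or above a set limit in either of two repeat tests at 20 µM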;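 also: tim10-1 mutant grown at permissive 25 °C to find synthetic lethal compounds; 0% = DMSO yeast wells and 100% = medium wells without yeast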
Starred values were filed as active, the others as inactive; · = no result shown. Most compounds without a hit are left out; they make up all but 4.9% or so of the library.

SMILES	SKKanGAS inh	NALP1 inh	tim10-1 inh	tim23-1 inh	TIM10 inh	NLRP3 yeast inh	tim10-1 conf
CCOc1ccccc1C(=O)Nc1ccc2nc3n(c(=O)c2c1)CCCCC3	2.5	10.5	54.8*	38.8	9.8	24.7	4.5
N#CCCN1CCCc2cc(N=Nc3ccc(C(F)(F)F)cc3)ccc21	20.5	17.0	41.2*	22.2	25.5	25.0	34.1*
CN(C)S(=O)(=O)c1cccc(NC(=O)COc2cccc3ccccc23)c1	·	·	41.1*	30.0	16.0	7.1	32.7*
COC(=O)c1ccccc1NC(=S)NC(=O)C1CCCCC1	-7.9	19.5	40.8*	41.3	30.3	20.2	34.4*
COc1ccc(S(=O)(=O)N2CCOC23CCN(S(=O)(=O)c2ccc(C)cc2)CC3)cc1	-2.8	·	45.9*	47.3	19.0	22.7	28.5
O=C(N(c1ccccn1)c1ccccn1)C12CC3CC(CC(C3)C1)C2	6.7	5.0	41.9*	31.8	1.0	1.0	28.2
Cc1c(-c2ccccc2)nc2ccccc2c1C(=O)NCc1cccs1	-12.4	23.3	17.8	35.3	22.8	6.0	·
COc1ccc2cc(C(=O)N3CCN(c4ccccc4F)CC3)[nH]c2c1	-9.7	2.3	22.7	21.1	6.2	16.5	·
Cc1ccc(S(=O)(=O)NCC(c2ccco2)S(=O)(=O)c2ccccc2)cc1 (stereo not given)	-11.7	·	43.5*	27.4	4.9	12.7	32.6*
CC(C)c1cc(-c2cc(C(=O)NCc3ccccc3)on2)nc(NCC2CC2)n1	28.0	5.6	44.2*	48.0	15.6	31.2	28.6
Cn1c(N)c(C(=O)COC(=O)CC2CC3CCC2C3)c(=O)n(C)c1=O (stereo not given)	-0.7	6.3	26.7	8.2	17.7	7.4	·
CC(C)C(=O)N(c1cc2sc(=O)oc2c2ccccc12)S(=O)(=O)c1cccs1	6.7	2.8	46.7*	22.7	20.9	-13.3	15.6
Cc1ccc(C)c(NC(=S)NNC(=O)c2csc3c2CCCC3)c1	-0.5	4.2	36.9	18.8	14.8	4.3	·
N#Cc1ccccc1CSc1ncccc1C(=O)O	2.7	27.3	8.5	2.6	-0.8	-8.0	·
C=C(C)CC1Nc2ccccc2NC1CC(=C)C (stereo not given)	1.6	14.8	41.7*	43.4	34.1	6.6	40.7*
O=C(Nc1cccc(-c2csc(Nc3ccc(Cl)cc3)n2)c1)c1cccc(C(F)(F)F)c1	43.8	·	17.6	35.2	24.6	16.9	·
C[C@@H]1CN([C@@H](C)CO)C(=O)c2cccc(NC(=O)Nc3ccccc3)c2O[C@H]1CN(C)C(=O)Nc1cccc2ccccc12	·	·	14.8	14.7	6.5	23.6	·
Cc1cc(Cl)ccc1C(=O)C1CCCN(C(=O)c2snnc2C)C1 (stereo not given)	-3.0	-11.1	-54.3	-156.8	-47.1	-1.2	·
Nc1ccc(SC(F)(F)F)cc1C(=O)c1ccccc1	39.9	16.4	50.2*	25.7	23.6	-5.1	17.4
CCc1cccc(C)c1NC(=O)c1cc(-c2ccncc2)nc2ccccc12	·	·	41.9*	26.7	15.8	25.8	22.6
COc1ccccc1N1CCN(C(=O)c2ccc(-c3ccccc3)cc2)CC1	8.4	-50.8	40.7*	31.2	28.4	11.8	26.9
CCNS(=O)(=O)c1ccc(NC(=S)N2CCc3ccccc32)cc1	16.3	7.7	-1.6	5.5	-6.5	32.5	·
CCOc1ccc(OCC)c(NC(=O)CN2CCN(c3cccc(C)c3)CC2)c1	4.9	-41.1	46.4*	24.8	23.6	13.3	29.3
CCc1cc(-c2[nH]ncc2-c2ccc(OC)cc2)c(O)cc1O	-5.9	-14.3	35.7	21.8	15.4	21.4	·
O=C(O)c1ccccc1NC(=S)NC(=O)c1sc2ccccc2c1Cl	·	-14.0	-11.7	16.6	11.0	16.8	·
SMILES	SKKanGAS inh	NALP1 inh	tim10-1 inh	tim23-1 inh	TIM10 inh	NLRP3 yeast inh	tim10-1 conf
CCCC(=O)Nc1ccc(N2CCCCC2)cc1	-2.6	-1.0	5.7	13.8	-0.5	11.5	·
COc1cc2c(cc1Cl)/C(=C\CCN(C)C)c1ccccc1S2	5.2	40.0	40.1*	17.0	16.6	12.8	30.4
Cc1ccc(-c2nn(-c3ccccc3)cc2C(=O)N2CCOCC2)cc1	1.9	-1.2	40.2*	35.7	32.0	-4.7	23.9
COc1ccc2c(c1)CCC/C2=N\Nc1nc(C(=O)NN)cs1	15.4	·	41.0*	28.1	24.9	3.0	38.2*
CCOc1ccccc1NC(C)C(=O)Nc1cc(C(F)(F)F)ccc1N1CCOCC1 (stereo not given)	14.4	29.7	40.3*	45.4	33.4	18.5	24.6
S=c1[nH]nc(-c2cccc(Cl)c2)n1Cc1ccccc1	-5.4	5.4	31.7	40.4	37.5	15.2	·
CCOc1ccc(S(=O)(=O)N2CCN(CC(O)COc3cccc([N+](=O)[O-])c3)CC2)cc1 (stereo not given)	-4.3	-0.4	43.9*	19.5	28.0	3.4	8.3
CCC(C)c1ccc(NC(=O)CC(C)=O)cc1 (stereo not given)	-7.5	2.0	42.0*	18.7	6.5	6.1	24.1
CC1CCCC(NC(=O)COC(=O)/C=C/c2ccc(F)cc2)C1C (stereo not given)	·	·	9.6	16.9	9.8	1.9	·
Cc1cccc(N2CCN(S(=O)(=O)c3ccc4c(c3)OCCO4)CC2)c1C	3.2	-1.2	46.3*	36.6	12.4	14.3	31.7*
CSc1ccc(CNC(=O)Cc2ccc(NC(=O)C3=C(C)OCCS3)cc2)cc1	-3.5	2.2	0.3	0.1	-21.2	10.3	·
CCOC(=O)c1oc2nc(C(C)C)c3c(c2c1N)CCC3	-4.2	18.8	43.1*	37.2	20.8	24.2	29.4
CN(CC(=O)Nc1ccc(F)c(F)c1F)C(=O)CC1CCCCC1	·	·	-20.2	21.5	1.3	29.6	·
O=C(c1ccc(CSc2ccc(Cl)cc2)cc1)N1CCCC1	1.6	3.7	22.6	18.2	-13.7	22.4	·
O=C(CCS(=O)(=O)Cc1ccccc1)N1CCc2ccccc2C1	-1.3	6.8	47.1*	46.0	27.6	17.5	40.0*
CCOC(=O)c1ccc(NC(=O)c2ccc(CN3CCOCC3)cc2)cc1	2.5	41.2	-14.6	7.0	-21.6	11.7	·
COCCOC(=O)c1[nH]c2c(c1C)C(=O)C(C(=O)OC)C(C)C2 (stereo not given)	-9.5	2.2	-8.4	6.6	1.3	20.7	·
O=C1C2C3CCCC3=C3CCCC3C2C(=O)N1c1ccc(Cl)cc1 (stereo not given)	10.9	9.7	42.1*	38.8	16.5	-3.8	30.6*
CC(C)(C)OC(=O)N1CCC(CC2CC(c3ccc(Cl)cc3)=NO2)(C(=O)NCC2CCCCC2)CC1 (stereo not given)	22.5	7.9	14.3	23.5	13.4	18.7	·
